Test results: PubChem BioAssay (NCATS)
Inconclusive results are not listed. The source made the active and inactive calls. Calls follow the shape of the dose curve; as a rule, active = well fitted curve in the direction sought with a large enough effect; inconclusive = small, poorly fitted or top-dose-only effect, or another doubt; inactive = no such curve, though single readings can be large; an effect the other way counts as inactive or inconclusive.

System: not listed separately
Experiment: qHTS of pediatric cancer cell lines to identify multiple opportunities for drug repurposing: Confirmatory screen for NB-EBc1 cells (AID 1347115);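 also: cells exposed to compound for 48 h before the viability read; % is scaled to controls: 0 for no effect and ±100 for the full control effect; nearly all actives have a fitted effect of over 45% in size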
Conditions: NB-EBc1 neuroblastoma cells, viability (cytotoxicity); series mostly up to 45.9 µM; activity change, negative = cytotoxic: at the top concentration
Outline: (§1)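 Cells (500-1,000/well) in growth media were settled 5 h at 37 degrees C, then given compounds for 48 h. Viability was read as CellTiter-Glo luminescence. Primary runs used MIPE at 11 points (0.78 nM-46 µM) and NPC at 8 points (0.59 nM-46 µM); follow-ups used 11 points.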

SMILES	activity change, negative = cytotoxic
O=C1C(I)=CC(=C(c2cc(I)c(O)c(I)c2)c2ccccc2C(=O)O)C=C1I	-17.6% (inactive)
Cc1ccccc1-n1c(Cn2cnc3c(N)ncnc32)nc2cccc(C)c2c1=O	4.2% (inactive)
C[C@]12Cc3cn[nH]c3C[C@@H]1CC[C@@H]1[C@H]2CC[C@@]2(C)[C@H]1CC[C@]2(C)O	-26.6% (inactive)

System: not listed separately
Experiment: qHTS of pediatric cancer cell lines to identify multiple opportunities for drug repurposing: Confirmatory screen for SJ-GBM2 cells (AID 1347116); also: nearly all actives have a fitted effect of over 60% in size; also: potency is read from the fitted curve at half-maximal effect;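 as to activity change, negative = cytotoxic: plate controls were DMSO for no effect and bortezomib for full effect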
Conditions: SJ-GBM2 glioblastoma cells, viability; series mostly up to 45.9 µM; activity change, negative = cytotoxic: at the top concentration; outcome: at the top concentration
Outline: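 Viability measured as metabolically active cells via CellTiter-Glo luminescence following 48 hours of compound exposure, 11-point dilutions in confirmatory testing. 500-1,000 cells/well plated 5 hours before dosing; controls were DMSO and 2.3 µM bortezomib.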

SMILES	activity change, negative = cytotoxic	Potency
Cc1ccccc1-n1c(Cn2cnc3c(N)ncnc32)nc2cccc(C)c2c1=O	20% (inactive)	
C[C@]12Cc3cn[nH]c3C[C@@H]1CC[C@@H]1[C@H]2CC[C@@]2(C)[C@H]1CC[C@]2(C)O	-25.1% (inactive)	
COc1ccc2c(c1)CN(C)CC2c1ccc(Cl)c(Cl)c1 (centres undefined)		1.47 µM (active)

System: not listed separately
Experiment: qHTS of pediatric cancer cell lines to identify multiple opportunities for drug repurposing: Confirmatory screen for BT-37 cells (AID 1347117); also: nearly all actives have a fitted effect of over 55% in size; also: potency is read from the fitted curve at half-maximal effect;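 as to activity change, negative = cytotoxic: plate controls were DMSO for no effect and bortezomib for full effect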
Conditions: BT-37 pediatric cancer cells, viability; series mostly up to 45.9 µM; activity change, negative = cytotoxic: at the top concentration
Outline: as §1

SMILES	activity change, negative = cytotoxic	Potency
O=C1C(I)=CC(=C(c2cc(I)c(O)c(I)c2)c2ccccc2C(=O)O)C=C1I	-3.22% (inactive)	
Cc1ccccc1-n1c(Cn2cnc3c(N)ncnc32)nc2cccc(C)c2c1=O	-17.8% (inactive)	
COc1ccc2c(c1)CN(C)CC2c1ccc(Cl)c(Cl)c1 (centres undefined)		23.3 µM (active)

System: not listed separately
Experiment: qHTS of pediatric cancer cell lines to identify multiple opportunities for drug repurposing: Confirmatory screen for control Hh wild type fibroblast cells (AID 1347121);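 also: plate controls were DMSO for no effect and bortezomib for full effect; nearly all actives have a fitted effect of over 70% in size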
Conditions: viability qHTS; series mostly up to 45.9 µM; activity, negative = cytotoxic: at the top concentration
Outline: as §1

SMILES	activity, negative = cytotoxic
O=C1C(I)=CC(=C(c2cc(I)c(O)c(I)c2)c2ccccc2C(=O)O)C=C1I	10.6% (inactive)
Cc1ccccc1-n1c(Cn2cnc3c(N)ncnc32)nc2cccc(C)c2c1=O	-9.26% (inactive)
C[C@]12Cc3cn[nH]c3C[C@@H]1CC[C@@H]1[C@H]2CC[C@@]2(C)[C@H]1CC[C@]2(C)O	1.24% (inactive)
COc1ccc2c(c1)CN(C)CC2c1ccc(Cl)c(Cl)c1 (centres undefined)	-1.54% (inactive)

System: not listed separately
Experiment: qHTS of pediatric cancer cell lines to identify multiple opportunities for drug repurposing: Confirmatory screen for U-2 OS cells (AID 1347122); also: nearly all actives have a fitted effect of over 65% in size; also: potency is read from the fitted curve at half-maximal effect;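 as to activity change, negative = cytotoxicity: plate controls were DMSO for no effect and bortezomib for full effect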
Conditions: U-2 OS osteosarcoma cell viability; series mostly up to 45.9 µM; activity change, negative = cytotoxicity: at the top concentration; outcome: at the top concentration
Outline: as §1

SMILES	activity change, negative = cytotoxicity	Potency
Cc1ccccc1-n1c(Cn2cnc3c(N)ncnc32)nc2cccc(C)c2c1=O	22.6% (inactive)	
C[C@]12Cc3cn[nH]c3C[C@@H]1CC[C@@H]1[C@H]2CC[C@@]2(C)[C@H]1CC[C@]2(C)O	-15.4% (inactive)	
COc1ccc2c(c1)CN(C)CC2c1ccc(Cl)c(Cl)c1 (centres undefined)		20.8 µM (active)

System: not listed separately
Experiment: qHTS of pediatric cancer cell lines to identify multiple opportunities for drug repurposing: Confirmatory screen for Rh41 cells (AID 1347123);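 also: 48 h compound exposure; nearly all actives have a fitted effect of over 60% in size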; also: potency is read from the fitted curve at half-maximal effect;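 as to activity change, negative = cytotoxic: plate controls were DMSO for no effect and bortezomib for full effect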
Conditions: Rh41 rhabdomyosarcoma cells, viability/cytotoxicity qHTS; series mostly up to 45.9 µM; activity change, negative = cytotoxic: at the top concentration
Outline: as §1

SMILES	Potency	activity change, negative = cytotoxic
O=C1C(I)=CC(=C(c2cc(I)c(O)c(I)c2)c2ccccc2C(=O)O)C=C1I	9.27 µM (active)	
Cc1ccccc1-n1c(Cn2cnc3c(N)ncnc32)nc2cccc(C)c2c1=O		-0.155% (inactive)
C[C@]12Cc3cn[nH]c3C[C@@H]1CC[C@@H]1[C@H]2CC[C@@]2(C)[C@H]1CC[C@]2(C)O		4.24% (inactive)
COc1ccc2c(c1)CN(C)CC2c1ccc(Cl)c(Cl)c1 (centres undefined)	18.5 µM (active)	

System: not listed separately
Experiment: qHTS of pediatric cancer cell lines to identify multiple opportunities for drug repurposing: Confirmatory screen for Saos-2 cells (AID 1347127); also: nearly all actives have a fitted effect of over 60% in size; also: potency is read from the fitted curve at half-maximal effect
Conditions: Saos-2 osteosarcoma cell viability; series mostly up to 45.9 µM; activity change, negative = cytotoxic: at the top concentration; outcome: at the top concentration
Outline: as §1

SMILES	activity change, negative = cytotoxic	Potency
O=C1C(I)=CC(=C(c2cc(I)c(O)c(I)c2)c2ccccc2C(=O)O)C=C1I	20.5% (inactive)	
Cc1ccccc1-n1c(Cn2cnc3c(N)ncnc32)nc2cccc(C)c2c1=O	2.65% (inactive)	
COc1ccc2c(c1)CN(C)CC2c1ccc(Cl)c(Cl)c1 (centres undefined)		23.3 µM (active)

System: not listed separately
Experiment: qHTS of pediatric cancer cell lines to identify multiple opportunities for drug repurposing: Confirmatory screen for OHS-50 cells (AID 1347128);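 also: compound exposure lasted 48 h at 37 degrees C; nearly all actives have a fitted effect of over 55% in size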; also: potency is read from the fitted curve at half-maximal effect; as to activity change, negative = cytotoxic: % is scaled to controls: 0 for no effect and ±100 for the full control effect
Conditions: OHS-50 osteosarcoma cells viability; series mostly up to 45.9 µM; activity change, negative = cytotoxic: at the top concentration
Outline: as §1

SMILES	activity change, negative = cytotoxic	Potency
O=C1C(I)=CC(=C(c2cc(I)c(O)c(I)c2)c2ccccc2C(=O)O)C=C1I	5.87% (inactive)	
Cc1ccccc1-n1c(Cn2cnc3c(N)ncnc32)nc2cccc(C)c2c1=O	0.926% (inactive)	
C[C@]12Cc3cn[nH]c3C[C@@H]1CC[C@@H]1[C@H]2CC[C@@]2(C)[C@H]1CC[C@]2(C)O	-21.3% (inactive)	
COc1ccc2c(c1)CN(C)CC2c1ccc(Cl)c(Cl)c1 (centres undefined)		23.3 µM (active)

System: not listed separately
Experiment: qHTS of pediatric cancer cell lines to identify multiple opportunities for drug repurposing: Confirmatory screen for SK-N-SH cells (AID 1347129);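 also: cells exposed to compound for 48 h before viability read; plate controls were DMSO for no effect and bortezomib control for full effect; nearly all actives have a fitted effect of over 60% in size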
Conditions: SK-N-SH neuroblastoma cell viability; series mostly up to 46.1 µM; activity change, negative = cytotoxic: at the top concentration
Outline: as §1

SMILES	activity change, negative = cytotoxic
O=C1C(I)=CC(=C(c2cc(I)c(O)c(I)c2)c2ccccc2C(=O)O)C=C1I	7.09% (inactive)
Cc1ccccc1-n1c(Cn2cnc3c(N)ncnc32)nc2cccc(C)c2c1=O	-16.4% (inactive)
C[C@]12Cc3cn[nH]c3C[C@@H]1CC[C@@H]1[C@H]2CC[C@@]2(C)[C@H]1CC[C@]2(C)O	2.23% (inactive)

Target: N-terminal Xaa-Pro-Lys N-methyltransferase 1 (Homo sapiens) (UniProt Q9BV86)
Experiment: qHTS Assay for Inhibitors of N-terminal methyltransferase 1 (NTMT1): LOPAC validation of the NTMT1 SAHH-coupled ThioGlo3 Assay (AID 1347143);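 also: SAH from peptide methylation measured as thiol fluorescence via SAHH coupling and ThioGlo3; nearly all actives have a fitted effect of over 70% in size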; also: potency is read from the fitted curve at half-maximal effect; as to activity change, negative = inhibition: % is scaled to controls: 0 for no effect and ±100 for the full control effect
Conditions: recombinant NTMT1, SAHH-coupled ThioGlo3 fluorescence; series mostly up to 114 µM; activity change, negative = inhibition: at the top concentration
Outline: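 In this qHTS pilot against the LOPAC set, 125nM NTMT1 met compounds tested at multiple concentrations, and fluorescence was normalized to background.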

N-terminal Xaa-Pro-Lys N-methyltransferase 1 (Homo sapiens), sequence (Q9BV86 whole entry, looked up): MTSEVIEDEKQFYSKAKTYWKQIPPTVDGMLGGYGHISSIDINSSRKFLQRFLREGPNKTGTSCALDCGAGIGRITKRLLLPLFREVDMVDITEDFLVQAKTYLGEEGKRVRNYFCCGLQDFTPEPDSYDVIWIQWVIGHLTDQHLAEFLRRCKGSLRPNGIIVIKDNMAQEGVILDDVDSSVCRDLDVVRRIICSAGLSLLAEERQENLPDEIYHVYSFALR

SMILES	activity change, negative = inhibition	Potency
NC(CP(=O)(O)O)C(=O)O (centres undefined)	-15.7% (inactive)	
C[C@@H]1O[C@H](C[N+](C)(C)C)C[C@H]1O	-5.15% (inactive)	
O=C(O)[C@@H]1CCN1	-6.45% (inactive)	
NC(N)=NOCCC(N)C(=O)O (centres undefined)	-16.2% (inactive)	
CN1C2CCC1CC(OC(=O)c1cc(Cl)cc(Cl)c1)C2 (centres undefined)	-10.9% (inactive)	
CC(=O)NCCc1c[nH]c2ccccc12	-19.3% (inactive)	
CCCN(CCC)[C@@H]1CCc2ccc(O)cc2C1	-16.5% (inactive)	
CC[C@@H](C(N)=O)N1CCCC1=O	-11.5% (inactive)	
C#CCOC(=O)C1=CCCN(C)C1	-12.8% (inactive)	
C=CCN1CC[C@]23CCCCC2[C@H]1Cc1ccc(O)cc13 (some centres undefined)	-16.9% (inactive)	
Cc1nccc2c1[nH]c1ccccc12		79.4 µM (active)
C[N+]1(C)C2CC(OC(=O)[C@H](CO)c3ccccc3)CC1C1OC12 (some centres undefined)		inactive
CS(=N)(=O)CC[C@H](N)C(=O)O (some centres undefined)	-17.9% (inactive)	
CC1=NN=C(c2ccc(N)cc2)c2cc3c(cc2C1)OCO3		56.2 µM (active)
O=C(O)CC[N+](=O)[O-]	-21.5% (inactive)	
CC(C)NC(C)Cc1ccc(I)cc1 (centres undefined)	-17.2% (inactive)	
Cn1cnc(CCN)c1	-20.1% (inactive)	

SMILES	activity change, negative = inhibition	Potency
c1ccc(C2(c3ccccc3)CC2C2=NCCN2)cc1 (centres undefined)	-10.1% (inactive)	
CC[C@@H]1C(=O)OC[C@@H]1Cc1cncn1C		inactive
c1ccc2sc(C3(N4CCCCC4)CCCCC3)cc2c1	-15.7% (inactive)	
COc1ccc2c(c[n+](C)c3c4cc5c(cc4ccc23)OCO5)c1OC		25.1 µM (active)
C[N+]1(C)C2CCC1CC(OC(=O)C(CO)c1ccccc1)C2 (centres undefined)		inactive
NC(=O)CN1CC(O)CC1=O (centres undefined)	-5.28% (inactive)	
CC(=O)[C@H]1CCC2C3CC[C@H]4C[C@H](O)CC[C@]4(C)C3CC[C@@]21C (some centres undefined)	-7.45% (inactive)	
COc1cc(C(O)CN)ccc1O (centres undefined)	-26.4% (inactive)	
CC(C)Oc1cccnc1N(C)C1CCN(Cc2ccccc2)CC1		56.2 µM (active)
NCc1cc(=O)[nH]o1	-11.8% (inactive)	
CCCN1CCC[C@H](c2cccc(O)c2)C1	-17.5% (inactive)	
C[C@@H](N)Cc1cnc[nH]1	-20.7% (inactive)	
NC1CCc2cc(O)c(O)cc2C1 (centres undefined)		22.4 µM (active)
CCCCc1ccc(C(=O)O)nc1	-10.7% (inactive)	
C[C@]12N[C@H](Cc3ccccc31)c1ccccc12	-16.7% (inactive)	
C[C@]12CCC3C(CC[C@H]4C[C@H](O)CC[C@]34C)C1CC[C@@H]2C(=O)CO (some centres undefined)	-14.8% (inactive)	
O=C1CCCN1CC#CCN1CCCC1	-17.5% (inactive)	
